CaV13 ICDI inh = Primary screen for inhibitors of IQ motif and Ca2+-dependent inactivation inhibitor domain binding in CACNA1D, Förster resonance energy transfer in living cells, …. HEK cells, CFP/YFP FRET ICDI-IQ, plate reader, 10 min; percent FRET-ratio fall versus neutral wells. inhibition, % at 12.3 µM. actives 0.098% (n = 340,000);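 active = mean replicate inhibition of at least 30% and at least 1% of replicates passing that level; inconclusive = only one of the two criteria is met; inactive = neither criterion is met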;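 also: 0% = median of the neutral control wells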
PfM18AAP inh-1 = blocks P. falciparum M18 aspartyl aminopeptidase; AID 1822; actives 1.2% (n = 290,000); recombinant PfM18AAP, H-Glu-NHMec fluorogenic cleavage; inhibition, % at 7.35 µM;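 active = inhibition above the campaign mean inhibition over all tested compounds plus 3 SD, cut at about 28% in these data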;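 also: 0% = plate median of test compound wells and 100% = 2 mM ZnCl2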
IDE act = IDE (human) activation, cell-based; P14735; HEK cells, FAbeta-B cleavage, fluorescence polarization; 0% vehicle, 100% cell-free pure enzyme wells; activation, % at 5.96 µM; actives 0.073% (n = 340,000);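 active = activation above the mean of all tested compounds plus 3 SD, set per screening campaign, cut at about 17% in these data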
Target sequence (P14735 whole entry, looked up): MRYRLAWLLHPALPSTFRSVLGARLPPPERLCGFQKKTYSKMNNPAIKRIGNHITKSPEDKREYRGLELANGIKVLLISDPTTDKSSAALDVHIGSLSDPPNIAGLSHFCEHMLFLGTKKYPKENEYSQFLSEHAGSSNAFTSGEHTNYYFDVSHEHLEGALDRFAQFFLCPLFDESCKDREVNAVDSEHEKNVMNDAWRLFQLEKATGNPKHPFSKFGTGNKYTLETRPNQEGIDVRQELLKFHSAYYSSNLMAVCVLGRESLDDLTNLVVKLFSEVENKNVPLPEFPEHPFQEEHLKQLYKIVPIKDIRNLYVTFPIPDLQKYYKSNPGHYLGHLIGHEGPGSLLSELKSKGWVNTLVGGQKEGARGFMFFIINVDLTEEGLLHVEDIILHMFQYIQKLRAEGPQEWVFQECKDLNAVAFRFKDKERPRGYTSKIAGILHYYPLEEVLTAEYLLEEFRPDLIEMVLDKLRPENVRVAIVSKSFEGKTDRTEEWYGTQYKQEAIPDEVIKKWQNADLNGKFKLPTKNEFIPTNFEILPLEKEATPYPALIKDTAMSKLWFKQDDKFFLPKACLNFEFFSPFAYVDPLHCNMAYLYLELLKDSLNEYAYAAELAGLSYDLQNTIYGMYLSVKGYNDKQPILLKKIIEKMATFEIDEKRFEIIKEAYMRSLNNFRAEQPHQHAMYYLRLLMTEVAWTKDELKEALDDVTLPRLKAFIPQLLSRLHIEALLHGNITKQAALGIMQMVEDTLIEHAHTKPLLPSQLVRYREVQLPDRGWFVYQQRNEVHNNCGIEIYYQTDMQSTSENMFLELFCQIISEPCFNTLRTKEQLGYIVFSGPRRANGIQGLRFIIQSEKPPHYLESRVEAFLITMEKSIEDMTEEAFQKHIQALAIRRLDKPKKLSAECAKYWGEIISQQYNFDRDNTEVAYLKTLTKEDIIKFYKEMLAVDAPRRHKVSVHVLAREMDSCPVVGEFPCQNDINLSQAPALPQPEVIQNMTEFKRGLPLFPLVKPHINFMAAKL
PolyA inhibitor = yeast polyadenylation inhibition; S. cerevisiae SKY197-pL101 polyadenylation reporter, beta-gal luminescence; efflux-impaired pdr1/pdr3 knockout yeast; score 100 = 6 SD above DMSO; activity score, % at 12 µM; actives 0.02% (n = 300,000); AID 1875;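 active = lowest replicate activity score at least 50, where 100 means six control SD above control mean; inconclusive = lowest score under 50 but half or more replicates reach 50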;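 also: yeast exposed to compound for 9 h at 30 °C; higher score means more reporter readthrough which indicates perturbed polyadenylation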
ALR inh = human ALR oxidase inhibition via reduced H2O2. actives 3.8% (n = 290,000). purified ALR, DTT oxidation, H2O2 HRP-luminol luminescence. inhibition, % (test concentration not listed). AID 485317. P55789;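 active = mean replicate inhibition above about 79%, with every replicate also reaching it, limit read from the data; inconclusive = only one of the two criteria met; inactive = mean below limit and not every replicate reaching it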
IDE inh = cellular human IDE inhibition; P14735; HEK cells, FAbetaB cleavage, fluorescence polarization; actives 0.41% (n = 320,000); inhibition, % at 5.59 µM;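 active = percent inhibition above the average of all tested compounds plus 3 SD, set per screening campaign, cut at about 16% in these data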;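 also: IDE supplied by intact live HEK cells; FP after avidin binding of uncleaved biotin substrate so inhibition keeps polarization high; 0% = DMSO wells and 100% = 60 µM reference IDE inhibitor Ii1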
PfM18AAP inh-2 = PfM18AAP inhibition, confirmation; shares compounds with PfM18AAP inh-1; recombinant PfM18AAP, H-Glu-NHMec fluorogenic cleavage; inhibition, % at 7.35 µM; actives 28% (n = 2,400); AID 2170;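 active = mean inhibition over replicate wells above the hit cutoff set for the earlier primary screen, cut at about 29% in these data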;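 also: 0% = median of test compound wells and 100% = 2 mM ZnCl2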
CTSL1 confirm = counter-screen for PFM18AAP inhibitors: confirmation of human cathepsin L inhibitors. shares compounds with PfM18AAP inh-1. purified cathepsin L1, Z-Leu-Arg-MCA fluorescence. inhibition, % at 5.96 µM. 2,400 tested, under 10 active;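 active = average inhibition across replicates above the hit cutoff set in the earlier primary screen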;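 also: 0% = median of test compound wells and 100% = Z-Phe-Ala-diazomethylketone 1 µM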
IDE inh confirm = confirmation of human insulin-degrading enzyme inhibitors in cells. shares compounds with IDE inh. actives 51% (n = 1,200). HEK cells, FAbetaB cleavage, fluorescence polarization. inhibition, % at 5.59 µM;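 active = mean inhibition across triplicate wells above the cutoff set by the earlier primary insulin-degrading enzyme screen, cut at about 16% in these data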;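 also: 0% = DMSO wells and 100% = 60 µM reference IDE inhibitor Ii1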
HEK cytotox = HEK cell cytotoxicity, counter-screen for IDE inhibitors. actives 28% (n = 1,200). inhibition, % at 5.59 µM. AID 449730. HEK293 cytotoxicity, ATP luminescence. shares compounds with IDE inh; in the data active = inhibition above about 22%;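 also: 0% = vehicle wells and 100% = reference cytotoxic drug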
* marks the source's active call; other numbers are inactive results; ? = inconclusive; · = no result given. Rows were chosen to be rich in hits. Some 4.1% of all compounds tested hit in one or more screens of this group.

SMILES | CaV13 ICDI inh | PfM18AAP inh-1 | IDE act | PolyA inhibitor | ALR inh | IDE inh | PfM18AAP inh-2 | CTSL1 confirm | others
O=C(c1ccccc1)N1CCC2(CC1)OCCO2 | -4.0 | 4.6 | 1.9 | 9.4 | 1.2 | 3.4 | · | ·
N#Cc1c(/N=C/c2ccc(O)cc2O)sc2c1C1CCN2CC1 | -4.8 | 39.5* | -14.6 | -7.1 | 3.7 | 7.2 | 12.3 | 6.9
O=c1c2ccccc2nc(/C=C/c2ccc(O)c(O)c2)n1-c1ccccc1 | -196.1 | 63.2* | -127.7 | -10.9 | -10.1 | 170.0* | 41.3* | -0.1 | IDE inh confirm=101.6*;HEK cytotox=21.3
O=c1ccc2cc(O[C@@H]3O[C@@H](CO)[C@H](O)[C@@H](O)[C@@H]3O)c(O)cc2o1 | 13.2 | 32.2* | 0.5 | 7.3 | ? | 0.7 | -9.8 | 6.9
O=C1NC(=O)C(=Cc2cc3c(cc2[N+](=O)[O-])OCO3)C(=O)N1 | -68.9 | 39.9* | -2.9 | -3.8 | 38.0 | 3.1 | -39.0 | 0.4
CN1CCc2cc3c(c4c2C1Cc1ccccc1-4)OCO3 (stereo unspecified) | -8.6 | 49.5* | -0.1 | -5.6 | 21.5 | 7.8 | 4.6 | 46.1*
O=c1[nH]sc2cc(F)ccc12 | 7.8 | 57.7* | -32.4 | -48.8 | · | · | 36.9* | 0.2
CN1CCc2cc3c(cc2C1)OCO3 | · | · | 5.4 | · | · | · | · | ·
CCOc1c(P(=S)(N(C)C)N(C)C)c(C)nn1-c1ccccc1 | · | 0.0 | 1.8 | -18.8 | 3.7 | 2.6 | · | ·
CN1C(=O)C(c2ccccc2)C(=O)N(C)C1=O | -18.6 | · | · | 29.9 | 7.0 | 5.0 | · | ·
C=CCn1c(O)c(C=Nc2ccc(N(CC)CC)cc2)c(=O)[nH]c1=O | -12.0 | 50.1* | -2.3 | 9.7 | 22.1 | -4.4 | -28.6 | 1.1
CCN(CC)c1ccc(N=Cc2c(O)n(-c3ccc(OC)cc3)c(=O)[nH]c2=O)cc1 | -7.6 | 42.5* | -1.4 | 8.5 | · | -2.9 | -35.5 | 1.4
O=C(NC1(C(F)(F)F)Oc2ccccc2O1)N1CCC2(CC1)OCCO2 | -3.0 | 71.2* | 2.5 | 12.2 | -26.4 | -3.7 | 68.2* | -8.6
CCN(CC)P(=S)(c1c(C)nc2ccccn12)c1c(C)nc2ccccn12 | -5.1 | 31.7* | 4.2 | 0.1 | 3.2 | 9.9 | -14.9 | -0.4
Cc1nn(-c2ccccc2)c2c1C(c1ccc3c(c1)OCO3)SCC(=O)N2 (stereo unspecified) | -8.3 | -1.1 | 1.5 | 6.4 | -6.5 | -1.9 | · | ·
O=C1N[C@H](Cc2ccccc2)C(=O)N2[C@@H]3[C@H](C[C@@H]12)c1ccccc1N3OOSc1ccccc1 | -3.4 | · | -0.7 | 6.7 | -2.4 | 0.1 | · | ·
Cc1cc(C)cc(NC2=NCCCS2)c1 | -6.7 | -12.5 | -1.4 | -0.8 | -0.8 | 3.8 | · | ·
C=CC[C@@H](CC/C=C/C=C/CC/C=C\[C@@H]1CSC([C@@H]2C[C@@H]2C)=N1)OC | · | · | 1.6 | · | · | 1.9 | · | ·
COc1ccc(N=Nc2c(O)[nH]c(=S)[nH]c2=O)cc1 | -4.9 | 5.5 | 0.3 | -16.0 | 2.5 | -3.8 | · | ·
Cc1ccccc1-n1c(O)c(C=Nc2ccc(N(C)C)cc2)c(=O)[nH]c1=O | -5.8 | 45.9* | -0.1 | -12.5 | 92.5* | 3.0 | -56.1 | 6.0
O=c1[nH]c(=O)n(-c2ccccc2F)c(O)c1/C=C1\C=Nc2ccccc21 | -2.3 | 42.5* | -7.2 | -8.3 | 95.9* | 5.9 | 40.8* | -1.5
CCN1CCN(Cc2cc3c(cc2[N+](=O)[O-])OCO3)CC1 | -2.7 | 47.6* | 4.8 | -1.2 | -20.6 | -1.2 | 5.4 | -1.9
Oc1cccc2nc3ccccc3nc12 | · | 0.5 | 1.1 | 11.1 | · | 7.2 | · | ·
CN(CCCCC(=O)/C=N/O)Cc1ccccc1 (tested in a mixture with another compound) | -3.6 | -9.1 | 4.8 | 8.9 | -1.1 | -1.3 | · | ·
O=C1NC(=O)C(=Cc2ccccc2[N+](=O)[O-])C(=O)N1 | -9.4 | · | -1.6 | · | · | · | · | ·
SMILES | CaV13 ICDI inh | PfM18AAP inh-1 | IDE act | PolyA inhibitor | ALR inh | IDE inh | PfM18AAP inh-2 | CTSL1 confirm | others
CCN(CC)c1ccc(N=Cc2c(O)n(-c3ccc(Cl)cc3)c(=O)[nH]c2=O)cc1 | · | 2.9 | 0.5 | -8.7 | -5.3 | 4.8 | · | ·
COc1ccc(-c2nc3ccc(Br)cn3c2CC(=O)N2CCCC2)cc1OC | -5.0 | · | · | · | · | · | · | ·
CC1=C(O)C(=O)C=C2C1=CC=C1C2(C)CCC2(C)C3CC(C)(C(=O)O)CCC3(C)CCC12C (stereo unspecified) | -5.5 | · | -17.0 | · | · | · | · | ·
NS(=O)(=O)c1ccc(N=Nc2c(O)[nH]c(=S)[nH]c2=O)cc1 | -2.7 | 32.2* | 0.6 | 0.6 | -0.5 | 2.0 | 11.2 | 13.6
O=c1[nH]c(=O)n(CC2CCCO2)c(O)c1/C=C1\C=Nc2ccccc21 (stereo unspecified) | -17.2 | 15.7 | -4.6 | -0.5 | 22.9 | 4.2 | · | ·
O=C1CCCN1c1ccc(S(=O)(=O)O)cc1 (tested in a mixture with another compound) | -2.4 | 80.4* | 1.4 | -3.5 | -0.4 | -0.3 | 79.1* | -3.5
CN(C)C1C(=O)C(C(N)=O)=C(O)C2(O)C(=O)C3=C(O)c4c(O)cccc4C(C)(O)C3CC12 (stereo unspecified) | · | 36.1* | -7.2 | 1.1 | -12.3 | 6.4 | -49.0 | -5.0
Cc1nc2ccc(P(=O)(O)O)cc2s1 | · | 49.5* | · | 24.7 | -2.2 | 0.3 | 9.5 | 0.0
O=c1[nH]c(=O)n(Cc2ccccc2)c(O)c1/C=C1\C=Nc2ccccc21 | -2.4 | 8.8 | -2.3 | -17.0 | · | 1.6 | · | ·
C=CCn1c(O)c(C(CC)=Nc2ccc(N(C)C)cc2)c(=O)[nH]c1=O | -5.0 | 52.1* | · | -7.3 | 8.5 | -2.4 | -28.2 | 0.3
COC(=O)C1=C(c2ccc(F)cc2OCc2ccccc2)C[C@@H]2CC[C@H]1N2C(=O)N1CCC(O)CC1 | · | · | 1.9 | · | 6.4 | 2.8 | · | ·
O=c1[nH]c(=O)n(-c2ccc(F)cc2)c(O)c1/C=C1\C=Nc2ccccc21 | -28.3 | 32.0* | -0.7 | 8.8 | 1.0 | 4.2 | 29.4* | -5.0
C=CCn1c(O)c(C(CC)=Nc2ccc3c(c2)CCC3)c(=O)[nH]c1=O | -3.9 | 2.6 | 0.3 | -0.1 | -0.3 | 6.7 | · | ·
O=C1NC(=O)N(Cc2ccc(F)cc2)C(=O)/C1=C\C=C\c1ccco1 | -3.2 | 18.2 | -18.1 | 16.2 | 2.6 | 18.6* | · | · | IDE inh confirm=8.9;HEK cytotox=12.1
